Data from PubChem BioAssay AID2110 (National Center for Advancing Translational Sciences (NCATS), 2009).
Records with an inconclusive call do not appear. Where a call stands in place of a potency, no number is given. Activity calls are given as the source filed them. Calls follow the shape of the dose curve; as a rule, active = well fitted curve in either direction with a large enough effect; inconclusive = small, poorly fitted or top-dose-only effect; inactive = no such curve, though single readings can be large or run the other way.

Target: Lysosomal alpha-glucosidase (Homo sapiens) (UniProt P10253)
Test: Confirmation of Inhibitors and Activators of Purified Human alpha-Glucosidase Using an Alternate Red Fluorescent Susbtrate
Description: NIH Chemical Genomics Center [NCGC]
NIH Molecular Libraries Probe Production centers Network [MLPCN]
Assay Submitter (PI): Wei Zheng
Alpha-glucosidase is responsible for hydrolysis of terminal, non-reducing 1,4-linked alpha-D-glucose residues with release of alpha-D-glucose. It is a lysosomal hydrolase that is required for the degradation of a small percentage (1-3%) of cellular glycogen in human. Deficiency of this enzyme results in glycogen-storage disease type II (GSDII), also referred to as Pompe disease, an autosomal recessive disorder. Structurally normal glycogen is accumulated in lysosomes and cytoplasm in affected patients, primarily in muscle tissues. Excessive glycogen storage within lysosomes may interrupt normal functioning of other organelles and leads to cellular injury. […]
This is a fluorogenic enzyme assay with resorufin-alpha-D-pyranoside as the substrate and recombinant human alpha-glucosidase as the enzyme preparation. Upon the hydrolysis of this fluorogenic substrate, the resulting product, resorufin, can be excited at 573 nm and emits at 610 nm which can be detected by a standard fluorescence plate reader. […] The AC50 values were determined from concentration-response data modeled with the standard Hill equation. […]
(6) Detect the assay plate in a ViewLux plate reader (PerkinElmer) with Ex=365 nm and Em=440nm. […]

With `Cc1c2ccncc2c(C)c2c1[nH]c1ccccc12` the Potency was 35.5 µM (active).

For `CC[C@@]1(O)C(=O)OCc2c1cc1n(c2=O)Cc2cc3ccccc3nc2-1`, the Potency was “inactive”.
